According to PubChem BioAssay (Tox21):
Inconclusive results are not listed. The source made the active and inactive calls. Unless noted, the call rests on the fitted dose curve; in most records, active means well fitted curve in the direction sought with a large enough effect in the repeat runs; inconclusive means weak or mixed curves; inactive means no such curve, though single readings can be large; an effect the other way counts as inactive or inconclusive.

Experiments:
[1] = A CellTox Green Cytotoxicity Assay to monitor cytotoxicity in HepG2 cells - 0 hour (AID 1224882); further: nearly all actives have a fitted effect of over 35% in size
Method in brief: (§1)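 HepG2, 600 cells/well premixed w/ CellTox Green; 5 h settle, 37 C/5% CO2; pintool cpd add (DMSO); 37 C, 40 h; fluorescence read at 0, 8, 16, 24, 32, 40 h.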

[2] = A CellTox Green Cytotoxicity Assay to monitor cytotoxicity in HepG2 cells - 32 hour (AID 1224883); further: nearly all actives have a fitted effect of over 50% in size
Method in brief: as §1

[3] = A CellTox Green Cytotoxicity Assay to monitor cytotoxicity in HEK293 cells - 8 hour (AID 1224884); further: nearly all actives have a fitted effect of over 35% in size
Method in brief: (§2)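 Read-out: fluorescence of a cell-impermeant cyanine dye staining DNA of dead cells, proportional to cytotoxicity. HEK293, 600 cells/well with reagent, compound (23 nL DMSO) added after 5 h; reads at 0, 8, 16, 24, 32, 40 h.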

[4] = qHTS RealTime-Glo MT Cell Viability Assay in HEK293 cells - 24 hour (AID 1224886); further: top concentration of the series differs between compounds; nearly all actives have a fitted effect of over 50% in size
Method in brief: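 Nonlytic real-time viability readout: viable cells convert prosubstrate to NanoLuc substrate, giving luminescence proportional to live cell number. HEK293, 600 cells/well, compound added after 5 h, continuous culture at 37 C.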

[5] = qHTS RealTime-Glo MT Cell Viability Assay in HEK293 cells - 8 hour (AID 1224887); further: top concentration of the series differs between compounds; nearly all actives have a fitted effect of over 50% in size
Method in brief: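 Luminescence readout at each listed time point; HEK293, 600 cells/well, RealTime-Glo MT reagent added with cells; compounds pinned (23 nL in DMSO) after 5 h at 37 C; continuous culture at 37 C.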

[6] = A CellTox Green Cytotoxicity Assay to monitor cytotoxicity in HEK293 cells - 16 hour (AID 1224888); further: nearly all actives have a fitted effect of over 35% in size
Method in brief: as §2

[7] = qHTS RealTime-Glo MT Cell Viability Assay in HepG2 cells - 0 hour (AID 1224889); further: nearly all actives have a fitted effect of over 50% in size
Method in brief: (§3)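 Luminescence read-out: viable HepG2 cells reduce a prosubstrate to a NanoLuc substrate, giving a signal proportional to live cell number. Reads taken at 0, 8, 16, 24, 32 and 40 h of compound exposure at 37 C.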

[8] = A CellTox Green Cytotoxicity Assay to monitor cytotoxicity in HepG2 cells - 8 hour (AID 1224890); further: nearly all actives have a fitted effect of over 45% in size
Method in brief: as §1

[9] = qHTS assay to identify small molecule antagonists of the estrogen receptor alpha (ER-alpha) signaling pathway using the BG1 cell line in the presence of 0.1 nM 17-beta-estradiol - cell viability counter screen (AID 1259241); further: nearly all actives have a fitted effect of over 40% in size
Method in brief: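 Following 5 days in phenol red-free medium with charcoal-stripped serum, VM7Luc4E2 cells received test compounds alongside 0.1 nM 17beta-estradiol (final) at 37C for 22 hr. Live cells were then quantified via protease-substrate fluorescence.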

[10] = qHTS assay to identify small molecule antagonists of the androgen receptor (AR) signaling pathway using the MDA cell line in the presence of 0.5 nM R1881 - cell viability counter screen (AID 1259242); further: nearly all actives have a fitted effect of over 45% in size
Method in brief: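 Live-cell protease fluorescence, CellTiter-Fluor, 30 min at 37C. Cells: MDA-kb2, 3,000/well, preincubated 5 hr. Compounds plus 0.5 nM R1881 final, 16 hr, 37C, 0% CO2.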

[11] = target: Estrogen receptor (Homo sapiens) (UniProt P03372); test: qHTS assay to identify small molecule antagonists of the estrogen receptor alpha (ER-alpha) signaling pathway using the BG1 cell line in the presence of 0.1 nM 17-beta-estradiol (AID 1259244); further: nearly all actives have a fitted effect of over 50% in size
Sequence of Estrogen receptor (Homo sapiens) (P03372 whole entry, looked up): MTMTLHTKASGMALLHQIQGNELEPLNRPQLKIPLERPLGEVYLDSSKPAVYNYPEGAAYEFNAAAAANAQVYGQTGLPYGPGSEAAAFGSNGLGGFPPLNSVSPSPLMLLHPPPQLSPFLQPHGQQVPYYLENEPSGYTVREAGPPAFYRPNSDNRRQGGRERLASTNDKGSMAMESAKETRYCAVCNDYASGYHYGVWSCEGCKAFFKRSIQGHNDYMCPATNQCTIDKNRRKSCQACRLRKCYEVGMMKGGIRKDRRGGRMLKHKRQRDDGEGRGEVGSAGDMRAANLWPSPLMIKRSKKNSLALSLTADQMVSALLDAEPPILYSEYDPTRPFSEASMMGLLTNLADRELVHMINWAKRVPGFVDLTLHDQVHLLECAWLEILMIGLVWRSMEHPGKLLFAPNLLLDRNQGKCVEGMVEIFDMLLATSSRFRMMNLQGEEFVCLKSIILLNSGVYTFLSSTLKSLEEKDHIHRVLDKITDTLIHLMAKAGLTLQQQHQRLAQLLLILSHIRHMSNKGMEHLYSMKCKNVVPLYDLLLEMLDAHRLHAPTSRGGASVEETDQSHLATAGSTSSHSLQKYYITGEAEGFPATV
Method in brief: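 Luminescence after ONE-Glo (30 min, room temperature) measured ERE-luciferase activity in VM7Luc4E2 cells treated 22 h with compound and 0.1 nM final 17beta-estradiol as stimulator.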

[12] = qHTS assay to identify small molecule HDAC inhibitors (AID 1259364);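 further: wild-type HCT-116 cells with endogenous class I/II HDAC activity; top concentration of the series differs between compounds; nearly all actives have a fitted effect of over 45% in size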
Method in brief: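 HCT-116 (wild type), 1,500 cells/well, overnight; compound 2 hr 37C 5% CO2; HDAC-Glo I/II reagent 30 min RT; luminescence readout.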

[13] = qHTS assay to identify small molecule antagonists of the sonic hedgehog signaling (Shh) pathway - cell viability counter screen (AID 1259367); further: nearly all actives have a fitted effect of over 55% in size
Method in brief: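 Cytotoxicity was assessed in parallel with Shh reporter activity by measuring live-cell protease fluorescence (CellTiter-Fluor) in NIH/3T3 cells stably carrying Gli1-Luc, treated with compound under conditioned medium stimulation for 23 hr plus 1 hr reagent incubation.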

[14] = qHTS assay to identify small molecule agonists of the sonic hedgehog signaling (Shh) pathway (AID 1259368; calls by dose curve;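 further: NIH/3T3-derived 3T3Gli1-Luc cells carrying a stable Gli1-driven firefly luciferase reporter; series mostly up to about 92 µM; nearly all actives have a fitted effect of over 15% in size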)
Method in brief: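 Read-out: firefly luciferase luminescence from a Gli1 response element reporter stably integrated in NIH/3T3-derived 3T3Gli1-Luc cells, measured 30 min at room temperature after reagent addition. Compound exposure lasted 24 hr at 37 C, 5% CO2.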

[15] = qHTS assay to identify small molecule antagonists of the sonic hedgehog signaling (Shh) pathway (AID 1259369; calls by dose curve; further: nearly all actives have a fitted effect of over 45% in size)
Method in brief: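 Luminescence readout: firefly Luc under Gli1 response element in 3T3Gli1-Luc cells (NIH/3T3 clone). Antagonist mode, stimulation by conditioned medium; compound exposure 24hr at 37 C, 5% CO2.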

[16] = qHTS RealTime-Glo MT Cell Viability Assay in HepG2 cells - 16 hour (AID 1224885); further: nearly all actives have a fitted effect of over 50% in size
Method in brief: as §3

[17] = qHTS assay to identify small molecule HDAC inhibitors - cell viability counter screen (AID 1259365)
Method in brief: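 HCT-116 wild-type, overnight attachment; 2hr drug exposure, 37C; CellTiter-Glo luminescent ATP readout after 30min RT.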

[18] = qHTS assay to identify small molecule agonists of the sonic hedgehog signaling (Shh) pathway - cell viability counter screen (AID 1259366); further: nearly all actives have a fitted effect of over 50% in size
Method in brief: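 Compounds in DMSO were pin-transferred onto 3T3 Gli1-Luc cells that had settled 4hr; plates then stood 24hr at 37C and 5% CO2. One hour before the end, CellTiter-Fluor was added and fluorescence recorded.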

[19] = qHTS assay to identify small molecule phospholipidosis (PLD) inducers (AID 1259344; active means well fitted curve in the direction sought with a large enough effect; an effect the other way counts as inactive or inconclusive)
Method in brief: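 Cells (HepG2, 900 per well) attach for 4 h, receive LipidTOX Red and compound together, incubate 24 h at 37 C, are fixed 30 min with paraformaldehyde/Hoechst, then imaged at one site per well.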

Measured: Potency

COc1ccc(/C(C)=C/C(=O)O)c(OC)c1
not listed: [16] | [17] | [18] | [19]
inactive: all other assays above

Clc1nc2ccccc2nc1Cl
not listed: [4] | [6] | [7] | [9] | [10] | [14] | [15] | [19]
inactive: all other assays above

CC(O)C(C)O (stereo unspecified)
not listed: [11] | [14] | [16] | [19]
inactive: all other assays above

O=C(O)c1ccc(O)c(O)c1
not listed: [9] | [16] | [17] | [19]
inactive: all other assays above

CCOCCn1c(N2CCCN(C)CC2)nc2ccccc21
not listed: [11] | [15] | [16]
inactive: all other assays above

N#Cc1ccc(CC(=O)c2cccc(C(F)(F)F)c2)cc1
not listed: [4] | [5] | [9] | [11] | [15] | [19]
inactive: all other assays above

O=C(OCCN1CCOCC1)c1cccnc1Nc1cccc(C(F)(F)F)c1
not listed: [4] | [9] | [19]
inactive: all other assays above

CC/C=C/CCO
not listed: [11] | [16] | [19]
inactive: all other assays above

COc1ccc(C(=O)c2ccc(C)cc2)c(O)c1
not listed: [4] | [5] | [6] | [12] | [14]
inactive: all other assays above
